A549 tox = A549 cytotoxicity, counter-screen for Nrf2 inhibitors; A549 ARE-Fluc cells, CellTiter-Fluor viability, 18-24 h; Potency, µM (doses to about 46 µM), for inactives: top-dose activity change, negative = cytotoxicity, most hits filed as inhibitors; 390,000 tested, 0.16% active; AID 504648; further: potency means the concentration at half of the fitted maximal effect; on the % scale 0 is the no-effect control and ±100 the full control effect
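A549 ARE_Fluc cells in 5% FBS OPTI-MEM were exposed to compounds in concentration-response for 18-24 h at 37 deg C. Viability was read by CellTiter-Fluor fluorescence (Ex 405/Em 525) after 30 min, before the luciferase read.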
CCT modulator = changes cytosolic chaperonin activity | purified chaperonin ATPase assay, HTRF ADP detection, 30 min | activity change, % (test concentration not listed), hits read low | AID 651819 | 360,000 tested, 0.3% active; in the data active means activity change below about -30%; further: on the % scale 0 is the no-effect control and ±100 the full control effect
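Enzyme 40 or 20 nM (batch-dependent) in Tris pH 7.4/KCl/MgCl2/DTT; cpd 76 uM single point; ATP 10 uM; 30 min 37 °C; Transcreener ADP HTRF detection, 30 min RT; ratio 665/615.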
A-T KAP1 phos = potential ataxia-telangiectasia treatments restoring KAP-1 phosphorylation | F2112 A-T fibroblasts, KAP-1 phosphorylation AlphaLISA; neocarzinostatin DNA damage 30 min before lysis | AID 485349 | 320,000 tested, 0.19% active | Potency, µM (top dose mostly 57.5 µM), without a hit: top-dose activation, hits mostly activators; further: potency means the concentration at half of the fitted maximal effect; % of control where 0% means no effect; nearly all actives have a fitted effect of over 45% in size
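hTERT-immortalized A-T patient fibroblasts (F2112), 500 cells/well in OPTI-MEM, 1% FBS, got compounds for 60 min, then NCS for 30 min at 37C. Lysates were then assayed for phospho-KAP-1 by AlphaLISA (anti-pKAP1 donor, anti-KAP1 acceptor beads), 6 hr at 25C.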
Nrf2 inh = Nrf2 pathway inhibition | A549 ARE-Fluc reporter, luciferase luminescence, 18-24 h | Potency, µM (highest dose often 46 µM), without a hit: at the highest dose activity change, negative = inhibition, usual class: inhibitors | 360,000 tested, 2.1% active; further: potency means the concentration at half of the fitted maximal effect; on the % scale 0 is the no-effect control and ±100 the full control effect; nearly all actives have a fitted effect of over 60% in size
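Nrf2 function is reported as luminescence of an ARE-controlled luciferase in A549 cells. Compounds were tested at several concentrations, and a CellTiter-Fluor read on the same wells flagged cytotoxicity.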
TCR act = activators of T cell receptors; AID 504894; 330,000 tested, under 10 active; Potency, µM (highest dose often 9.22 µM), for inactives: at the top dose activation of IL-2 secretion, hits mostly activators; primary human leukocytes, anti-CD3, IL-2 HTRF, 48 h; further: % of control where 0% means no effect
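Primary human leukocytes incubated 48 hr with anti-CD3 beads plus compound, without co-stimulation. Secreted IL-2 measured by HTRF (europium cryptate/d2 anti-IL-2 pair, 320 nm excitation, 665 nm emission).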
Nrf2 ARE act = activators of Nrf2 (ARE) signaling. AREc32 ARE-luciferase reporter (MCF7-derived line), luminescence, 24 h. Potency, µM (top dose mostly 46.1 µM), for the others: top-dose activation, usual class: activators. 410,000 tested, 0.31% active; further: potency means the concentration at half of the fitted maximal effect; % of control where 0% means no effect; nearly all actives have a fitted effect of over 65% in size
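Luciferase luminescence (Steady-Glo, 30 min at room temperature) served as the read-out of ARE activation in AREc32 cells treated with compounds for 24 hr at 37 deg C.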
* marks the source's active call; other numbers are inactive results; ? = inconclusive; nt = not tested or not shown; [ ] = dose if it differs, or a comment. This is a sample that favours compounds with a hit; in the whole collection about 2.6% have one here. Unless noted, the call rests on the fitted dose curve; in most records, active means well fitted curve in the direction sought with a large enough effect; inconclusive means small, poorly fitted or top-dose-only effect, or another doubt; inactive means no such curve, though single readings can be large; an effect the other way counts as inactive or inconclusive.

SMILES	A549 tox	CCT modulator	A-T KAP1 phos	Nrf2 inh	TCR act	Nrf2 ARE act
COc1cccc(C2c3c(ncn(-c4ccc(-c5ccccc5)cc4)c3=N)Oc3ccc4ccccc4c32)c1 (stereo not given)	-3%	nt	nt	?	nt	nt
Cc1noc(/C=C/Nc2ccc(F)cc2F)c1[N+](=O)[O-]	-21%	-1	2%	5%	0%	2.8µM*
Cc1ccc(Cl)cc1NS(=O)(=O)c1cc2c(cc1Cl)CCC(=O)N2	10%	nt	nt	-25%	nt	nt
COc1ccc(-n2c(-c3ccc(Br)cc3)c[n+]3c2CCc2ccccc2-3)cc1	-16%	-1	17%	8.2µM*	0%[46.1 µM]	8%
CC(C)Cn1cnc2c(c(-c3ccccc3)c(-c3ccccc3)n2Cc2ccco2)c1=N	23µM*	-5	0%	-20%	3%	3%
O=Cc1sc(Nc2ccccc2)nc1Cl	3%	1	-4%	9%	-1%	14µM*
CC(/C=C/C(=O)c1ccc(C)cc1)=C\c1ccccc1	-7%	1	10%	17%	-3%	11µM*
CC(C)(C)OC(=O)NCCCC[C@H](NC(=O)c1nc[nH]c1C(=O)N[C@@H](CCCCNC(=O)OC(C)(C)C)C(=O)OC(C)(C)C)C(=O)OC(C)(C)C	-14%	1	22µM*	?	-1%	0%
CN(C)c1cccc(C(=O)OCCCC(=O)c2ccc(F)cc2)c1	-2%	-38*	7%	-4%	-19%	0%
Cc1ccc(Cn2c(CCNC(=O)c3cccc(C)c3)nc3ccccc32)cc1	-20%	nt	nt	?	nt	-1%
OCC1OC(Oc2c[nH]c3ccccc23)C(O)C(O)C1O (stereo not given)	4%	-4	28µM*	4%	-1%	1%
Cc1ccc(NC(=S)NCc2ccccn2)cc1	9%	1	4%	?	-3%	6%
CC(C)C(=O)N1N=C(c2ccc(NS(C)(=O)=O)cc2)CC1c1cccs1 (stereo not given)	?	-4	10%	-28%	1%[46.1 µM]	3%
FC(F)Sc1ccc(-n2cc(-c3ccccc3)[n+]3c2CCC3)cc1	-7%	0	5%	?	-6%[46.1 µM]	-1%
S=C(Nc1ccc(Cl)cc1Cl)N1CCCCC1	1%	-66*	2%	?	2%[46.1 µM]	3%
N#Cc1nc(Nc2cc(F)cc(F)c2)c2ncn(CCCN3CCCC3)c2n1	2.1µM*	nt	nt	6%	nt	nt
COc1cccc(-c2nnc(NC(=O)c3ccc(S(=O)(=O)N4CC(C)OC(C)C4)cc3)o2)c1 (stereo not given)	-23%	3	nt	9.2µM*	1%	0%
Cc1cccnc1NC(=O)c1cccc(S(=O)(=O)N2CCN(c3ccccc3)CC2)c1	1%	-2	11%	?	-3%	0%
Cc1ccc2oc(C(=O)Nc3c(C(=O)Nc4ccccc4)oc4ccccc34)cc(=O)c2c1	2%	nt	nt	7%	nt	-1%
C=CCn1c(SCC(=O)Nc2sccc2C(N)=O)nc2ccc(Cl)cc2c1=O	?	-5	2%	?	-8%	10%
Cc1cccc(Cn2c(C)c(CNC3CCCCC3)c(C(=O)O)c2C)c1	-3%	nt	nt	3%	nt	-1%
C/C(=N\NC(=O)C1CC1)c1ccc(OC(F)F)cc1	1%	0	6%	?	-2%	2%
COCCn1c(C)cc(C(=O)COC(=O)c2ccc([N+](=O)[O-])o2)c1C	-4%	1	-2%	16%	-49%	?
O=C(Cn1cnc2ccccc21)Nc1ccc2c(c1)OCCCO2	-15%	0	17%	13µM*	-1%	0%
CCOc1ccc(C(=O)COC(=O)c2cc([N+](=O)[O-])ccc2N2CCOCC2)cc1	-6%	-4	-11%	18%	2%	0%
SMILES	A549 tox	CCT modulator	A-T KAP1 phos	Nrf2 inh	TCR act	Nrf2 ARE act
O=c1[nH]c(=O)n(-c2ccc(F)cc2)c2c1C(C(F)(F)F)(C(F)(F)F)N=C(c1ccc(F)cc1)N2	?	-1	2%	16µM*	0%[46.1 µM]	4%
O=S1(=O)N=C(Oc2cccc(C(F)(F)F)c2)c2ccccc21	2%	nt	nt	5%	nt	nt
CCn1c(C)nc2cc(C(=O)N/N=C(\C)c3ccc(OC)cc3O)ccc21	-14%	2	1%	23µM*	-1%	0%
COc1ccc(NC(=O)C#Cc2ccccc2)cc1OC	-8%	0	4%	8.2µM*	4%	12%[9.22 µM]
Cc1occc1C(=O)N/N=C/C=C/c1ccccc1	10%	-5	4%	4%	8%	-5%
COc1cccc(C2c3c(ncn(-c4ccc(NC(C)=O)cc4)c3=N)Oc3ccc4ccccc4c32)c1 (stereo not given)	-6%	nt	nt	6%	nt	nt
Cc1ccc(NC(=O)CSc2nc3ccccc3c3nc(CCc4c(C)n[nH]c4C)nn23)cc1F	?	0	8%	13µM*	-2%	0%
O=C(Nc1ccc2c(c1)OCCO2)c1cc2ccccc2o1	-24%	-2	-5%	?	-9%	4%
CC(=O)c1c(N2CCCCC2)nc(=S)n(Cc2ccccc2)c1C	2%	-2	-6%	-11%	-2%	0%
O=C(CCC1N=C2c3ccccc3N=C(SCc3ccccc3Cl)N2C1=O)N1CCN(c2ccccc2)CC1 (stereo not given)	-16%	nt	nt	-15%	nt	3%
CC1CCN(S(=O)(=O)c2cc(C(=O)N3CCN(c4ncccn4)CC3)ccc2Br)CC1	1%	-3	-4%	23µM*	5%	0%
Cc1ccc([N+](=O)[O-])cc1N(CC(=O)Nc1ccc(S(=O)(=O)Nc2cccc(C(F)(F)F)c2)cc1)S(C)(=O)=O	?	-4	-7%	21µM*	-4%[46.1 µM]	-1%
O=c1[nH]c2ccccc2c2nc3ccccn3c12	-6%	1	-3%	-29%	-1%	22%
Cc1ccc(-c2nn(-c3ccc(F)cc3)cc2C(=O)N(C)CC(=O)Nc2ccc(N3CCOCC3)cc2)cc1	-4%	1	-4%	14%	-7%	-1%
CC(=O)c1c(C)[nH]c(C(=O)COc2ccc(C#N)cc2)c1C	-14%	-5	6%	12µM*	7%	1%
CC(=O)N1CCCc2cc(S(=O)(=O)N3CCCC(C(=O)N4CCN(c5cc(C)ccc5C)CC4)C3)ccc21 (stereo not given)	-10%	1	13%	7.3µM*	1%	-1%
COc1ccc(C(=O)Nc2ccc(S(=O)(=O)N3CCOCC3)cc2)cc1	-4%	2	nt	-17%	-5%	-1%
O=C(/C=C/c1ccccc1Cl)Nc1nc(-c2cccs2)ns1	-3%	nt	nt	12%	nt	6.3µM*
Cc1cccc(N2CCN(C(=O)CNC(=O)c3cccc([N+](=O)[O-])c3)CC2)c1C	-3%	-1	2%	23µM*	1%	0%
Cc1ccc(O)c(NC(=S)NC(=O)/C=C/c2ccccc2)c1	-4%	1	-2%	-1%	3%	11µM*

From PubChem
